Measured values published in PubChem BioAssay.
Unmarked numbers belong to inactive results. How the calls were made is not given here.

target: Pantothenate synthetase (Mycobacterium tuberculosis (strain ATCC 25618 / H37Rv)) (UniProt P9WIL5); test: Coupled enzyme confirmation of inhibitors against recombinant Mtb PanC (AID 375); conditions: coupled enzyme assay; at 10 µM, hits give high values;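 further: 0% = full reaction with vehicle and 100% = no enzyme background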
Sequence (P9WIL5 whole entry, looked up): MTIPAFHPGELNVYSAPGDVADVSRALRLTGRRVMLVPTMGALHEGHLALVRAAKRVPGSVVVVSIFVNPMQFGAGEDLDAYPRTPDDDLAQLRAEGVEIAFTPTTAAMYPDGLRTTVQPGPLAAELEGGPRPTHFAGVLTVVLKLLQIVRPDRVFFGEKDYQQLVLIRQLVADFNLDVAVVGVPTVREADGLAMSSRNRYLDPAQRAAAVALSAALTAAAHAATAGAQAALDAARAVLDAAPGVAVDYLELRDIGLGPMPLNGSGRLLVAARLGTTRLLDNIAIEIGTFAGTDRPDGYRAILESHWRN

Compound | inhibition
COc1ccc(-c2noc(CN3CCC(Cc4ccccc4)CC3)n2)cc1 | 0%
CCOc1nc(-c2ccccc2)ccc1-c1noc(-c2ccc(OC)c(OC)c2)n1 | 4%
Nc1nnc(SCc2cc3c(cc2Cl)OCO3)s1 | 7%
O=C(CSc1nc2ccccc2n1CC(=O)N1CCCC1)Nc1nccs1 | 0%
COc1cc(C(c2sc3nc(C)nn3c2O)N2CC(C)CC(C)C2)cc(OC)c1OC (stereo not given) | 0%
COCCn1c(C)cc(C(=O)CSc2nc3ccccc3c(=O)[nH]2)c1C | 0%
O=C(COc1nnnc2ccccc12)N1CCCc2ccccc21 | 0%
CC1=C(C(=O)N2CCOCC2)C(c2ccccc2F)C2=C(CCCC2=O)N1 (stereo not given) | 3%
Cc1ccccc1NC(=O)C1CCC(C)(C(=O)O)C1(C)C (stereo not given) | 0%
Cc1nn(-c2ccc(F)cc2)c2nc(N)c(C#N)c(-c3cccs3)c12 | 6%
Cn1c(Cc2cccs2)nnc1SCC(=O)N1CCc2ccccc21 | 0%
Cc1ccc(-c2nnnn2CS(=O)(=O)c2ccccc2)cc1 | 0%
CCOc1ccccc1Nc1nc2ccccc2[nH]1 | 1%
CCC1Cc2c(nc3c4c(nc(N5CCOCC5)c(C#N)c24)NC(C)=N3)O1 (stereo not given) | 0%
O=C(Cn1cnc2c(cnn2-c2ccccc2)c1=O)NCCc1ccccc1 | 0%
CCCC1(CCC)NC(=O)NC1=O | 0%
O=C(Nc1ccc2c(c1)OCO2)c1cccc(Cl)c1 | 0%
CN(C)/C=N/c1ncnc2c1cnn2-c1ccc(C(F)(F)F)cn1 | 3%
O=C(NCC(F)(F)F)N1CCOCC1 | 0%
N#Cc1nc(-c2ccco2)oc1N1CCN(c2cccc(Cl)c2)CC1 | 6%

Compound | inhibition
CCOC(=O)Nc1ccc(NS(=O)(=O)c2ccc(C)cc2)cc1 | 0%
CCCc1nnc(SCC(=O)N2CCOCC2)n1Cc1ccco1 | 0%
CCN(CC)C(=O)C1CCC(CNS(=O)(=O)c2cccc3cccnc23)CC1 (stereo not given) | 0%
c1ccc(Cn2nnc3c(N4CCC5(CC4)OCCO5)ncnc32)cc1 | 0%
C=CCN(C(=O)CNS(=O)(=O)c1ccccc1)C(C(=O)NCCOC)c1ccncc1 (stereo not given) | 0%
O=C(O)C1CC(=O)N(Cc2ccccc2)C1 (stereo not given) | 1%
CCC1CCCCN1C(=O)Cn1c(C(=O)OC)cc2sc(Cl)cc21 (stereo not given) | 0%
O=C(Cn1nnc2ccccc2c1=O)NC1CCCc2ccccc21 (stereo not given) | 5%
COc1cccc(C(=O)Nc2ccc(NC(=O)C(C)(C)C)cn2)c1 | 0%
Cc1ccsc1C1C2=C(CCCC2=O)Nc2ncnn21 (stereo not given) | 0%
CCOC(=O)C1CCN(Cc2ccc(F)c(Br)c2)CC1 | 0%
COc1ccc(S(=O)(=O)NCCC(=O)NC2CCCCCCC2)cc1 | 0%
O=C(Cn1c(NCCO)nc2ccccc21)c1ccccc1 | 6%
CC1(C)O[C@@H]2C[C@H]3[C@@H]4CCC5=CC(=O)C=C[C@]5(C)[C@@]4(F)[C@@H](O)C[C@]3(C)[C@]2(C(=O)CO)O1 | 2%
Cn1c(Cl)nc2ccccc21 | 0%
Cc1nc(C)c(C(=O)C2=C(O)C(=O)N(CCCn3ccnc3)C2c2ccccc2)s1 (stereo not given) | 1%
COc1ccc(OC)c(Nc2nc(-c3cccs3)cs2)c1 | 0%
O=C(Nc1cccc2ccccc12)c1ccc(Br)o1 | 0%
C=CCn1c(Cc2csc(N)n2)nnc1SCC(=O)OCC | 1%
Cc1cc(C)nc(N2CCC(C(=O)NCc3cccc(C(F)(F)F)c3)CC2)n1 | 3%
